Test results reported in PubChem BioAssay (Tox21).
Inconclusive results are not listed. The source made the active and inactive calls. Unless noted, calls follow the shape of the dose curve; as a rule, active = well fitted curve in the direction sought with a large enough effect in the repeat runs; inconclusive = weak or mixed curves; inactive = no such curve, though single readings can be large; an effect the other way counts as inactive or inconclusive.

Experiments:
[1] = qHTS assay to test for compound auto fluorescence at 460 nm (blue) in HEK293 cell free culture (AID 720681); conditions: cell-free medium, autofluorescence 405/460 nm (blue); series mostly up to 91.3 µM
Procedure, shortened: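 Compounds were added to cell-free DMEM with 10% FBS and fluorescence read directly. The blue channel used 405 nm excitation and 460 nm emission, with triamterene as the reference fluorophore.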

[2] = qHTS assay to test for compound auto fluorescence at 535 nm (green) in HEK293 cell free culture (AID 720682); conditions: cell-free medium, green autofluorescence 485/535 nm, hits give high values; series mostly up to 91.3 µM
Procedure, shortened: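 No cells present: wells hold DMEM supplemented with 10% FBS, into which compound or vehicle is pinned. Green emission is then recorded (485 nm excitation, 535 nm emission) and scaled to fluorescein.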

[3] = qHTS assay to test for compound auto fluorescence at 590 nm (red) in HEK293 cell free culture (AID 720683); conditions: cell-free medium autofluorescence, Ex540/Em590 red; series mostly up to 91.3 µM
Procedure, shortened: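 Cell-free wells of DMEM with 10% FBS received compound, and intrinsic fluorescence was read at excitation/emission 540/590 nm. Values expressed as equivalence to Rose Bengal sodium.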

[4] = qHTS assay to test for compound auto fluorescence at 590 nm (red) in HepG2 cell free culture (AID 720684); conditions: cell-free medium autofluorescence, red 540/590 nm; series mostly up to 91.3 µM
Procedure, shortened: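 Rose Bengal sodium served as the reference for red signal. Test compounds were dispensed into serum-containing MEM (10% FBS) without cells, and plates were read at 540/590 nm.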

[5] = qHTS assay to test for compound auto fluorescence at 460 nm (blue) in HepG2 cell free culture (AID 720685); conditions: Cell-free culture medium, blue autofluorescence 405/460 nm; series mostly up to 91.3 µM
Procedure, shortened: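 Cell-free plates of MEM plus 10% FBS received 23 nL compound or DMSO vehicle; blue-channel (405/460 nm) intensity scored against triamterene as reference fluorophore.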

[6] = qHTS assay to test for compound auto fluorescence at 535 nm (green) in HepG2 cell free culture (AID 720686); conditions: Cell-free medium, green autofluorescence 485/535 nm; series mostly up to 91.3 µM
[7] = biological target: Glucocorticoid receptor (Homo sapiens) (UniProt P04150); assay: qHTS assay to identify small molecule agonists of the glucocorticoid receptor (GR) signaling pathway (AID 720691; active = well fitted activation curve with a large enough effect in the signal ratio in the repeat runs, not every such curve was filed as active; the % refers to the signal ratio); conditions: GR-bla HeLa, beta-lactamase reporter ratio, 18 h; series mostly up to 62.4 µM
Sequence of Glucocorticoid receptor (Homo sapiens) (P04150 whole entry, looked up): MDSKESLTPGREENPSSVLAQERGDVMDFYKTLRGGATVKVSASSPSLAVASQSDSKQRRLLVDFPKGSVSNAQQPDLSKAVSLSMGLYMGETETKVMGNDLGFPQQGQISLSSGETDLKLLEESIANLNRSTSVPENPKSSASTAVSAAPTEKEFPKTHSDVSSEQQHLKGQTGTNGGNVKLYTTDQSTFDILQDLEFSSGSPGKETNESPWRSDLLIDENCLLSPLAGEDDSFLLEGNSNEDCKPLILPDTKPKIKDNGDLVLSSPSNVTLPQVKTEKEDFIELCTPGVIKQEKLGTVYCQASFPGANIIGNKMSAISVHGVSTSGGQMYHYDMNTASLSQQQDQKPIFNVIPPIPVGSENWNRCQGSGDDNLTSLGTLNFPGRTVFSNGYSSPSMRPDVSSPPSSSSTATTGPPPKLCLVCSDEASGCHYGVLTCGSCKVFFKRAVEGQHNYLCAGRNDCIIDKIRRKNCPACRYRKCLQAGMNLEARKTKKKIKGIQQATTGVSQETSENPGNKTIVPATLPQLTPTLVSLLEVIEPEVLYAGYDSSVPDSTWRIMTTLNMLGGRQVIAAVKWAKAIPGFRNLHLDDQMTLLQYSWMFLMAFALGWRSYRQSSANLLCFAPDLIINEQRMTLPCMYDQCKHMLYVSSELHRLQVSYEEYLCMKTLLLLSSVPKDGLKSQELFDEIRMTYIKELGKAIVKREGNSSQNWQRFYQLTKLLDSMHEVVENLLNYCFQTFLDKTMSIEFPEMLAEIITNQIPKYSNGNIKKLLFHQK
Procedure, shortened: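 Agonist-mode qHTS in HeLa cells stably expressing a glucocorticoid-response-element beta-lactamase reporter. Fluorescence intensity read with FRET substrate (2 h, room temperature) after 18 h compound treatment at 37 C.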

[8] = qHTS assay for identifying genotoxic compounds that show differential cytotoxicity against isogenic chicken DT40 cell lines with known DNA damage response pathways - wild type cell line (AID 743012); conditions: DT40 wild type chicken cells viability, CellTiter-Glo, 40 h; series mostly up to 68.4 µM; also: nearly all actives have a fitted effect of over 60% in size
Procedure, shortened: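 Viability by ATP luminescence (CellTiter-Glo, 30 min RT) after 40 h compound treatment at 37 C/5% CO2, using 300 parental DNA repair-proficient DT40 cells per well.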

[9] = qHTS assay for identifying genotoxic compounds that show differential cytotoxicity against isogenic chicken DT40 cell lines with known DNA damage response pathways - Rad54/Ku70 mutant cell line (AID 743015); conditions: DT40 Rad54/Ku70 mutant viability, CellTiter-Glo, 40 h; series mostly up to 66.8 µM; also: nearly all actives have a fitted effect of over 60% in size
[10] = qHTS assay to identify small molecule antagonists of the androgen receptor (AR) signaling pathway - cell viability counter screen (AID 743033; also: nearly all actives have a fitted effect of over 45% in size); conditions: AR-bla HEK293 viability, CellTiter-Glo luminescence, 16 h; series mostly up to 58.5 µM
[11] = qHTS assay to identify small molecule antagonists of the androgen receptor (AR) signaling pathway using the MDA cell line - cell viability counter screen (AID 743041; also: nearly all actives have a fitted effect of over 45% in size); conditions: MDA-kb2 viability, CellTiter-Fluor, 16 h, cells co-treated with R1881 androgen agonist; series mostly up to 70.3 µM
Procedure, shortened: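 Cytotoxicity counter screen: MDA-kb2 AR-luc cells, compound + R1881, 16 h, 37C, 0% CO2; CellTiter-Fluor added at 15.5 h, fluorescence read after 30 min.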

[12] = qHTS assay to test for compound auto fluorescence at 460 nm (blue) in HepG2 cells (AID 720687); conditions: autofluorescence 405/460 nm, 1 h; series mostly up to 91.3 µM
Procedure, shortened: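 HepG2 cells in MEM with 10% FBS, attached overnight at 37 C, were exposed to compound or DMSO for 1 hr at 37 C, 5% CO2. Blue fluorescence was read at 405/460 nm, with triamterene as reference fluorophore.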

[13] = biological target: Glucocorticoid receptor (Homo sapiens) (UniProt P04150); assay: qHTS assay to identify small molecule antagonists of the glucocorticoid receptor (GR) signaling pathway (AID 720692; active = well fitted inhibition curve with a large enough effect in the signal ratio in the repeat runs, not every such curve was filed as active; the % refers to the signal ratio); conditions: GR-bla HeLa, beta-lactamase FRET ratio, dexamethasone-stimulated, 18 h; series mostly up to 58.5 µM
Procedure, shortened: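 Inhibition of dexamethasone-driven (5 nM final) beta-lactamase expression was measured in GRE-reporter HeLa cells over 18 h at 37C. Fluorescence was read after 2 h with the B/G FRET substrate at room temperature.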

[14] = qHTS assay to identify small molecule antagonists of the glucocorticoid receptor (GR) signaling pathway - cell viability counter screen (AID 720693); conditions: GR-bla HeLa viability, CellTiter-Glo luminescence, 18 h, with 5 nM dexamethasone present; series mostly up to 58.5 µM; also: nearly all actives have a fitted effect of over 55% in size
[15] = qHTS assay for identifying genotoxic compounds that show differential cytotoxicity against isogenic chicken DT40 cell lines with known DNA damage response pathways - Rev3 mutant cell line (AID 743014); conditions: chicken DT40 Rev3-/- viability, CellTiter-Glo, 40 h; series mostly up to 68.4 µM; also: nearly all actives have a fitted effect of over 55% in size
[16] = biological target: Androgen receptor (Homo sapiens) (UniProt P10275); assay: qHTS assay to identify small molecule agonists of the androgen receptor (AR) signaling pathway (AID 743036; active = well fitted activation curve with a large enough effect in the signal ratio in the repeat runs, with a control signal flat, not every such curve was filed as active; the % refers to the signal ratio); conditions: HEK293 AR-UAS-bla GripTite, beta-lactamase FRET ratio, 16 h; series mostly up to 62.4 µM
Sequence of Androgen receptor (Homo sapiens) (P10275 whole entry, looked up): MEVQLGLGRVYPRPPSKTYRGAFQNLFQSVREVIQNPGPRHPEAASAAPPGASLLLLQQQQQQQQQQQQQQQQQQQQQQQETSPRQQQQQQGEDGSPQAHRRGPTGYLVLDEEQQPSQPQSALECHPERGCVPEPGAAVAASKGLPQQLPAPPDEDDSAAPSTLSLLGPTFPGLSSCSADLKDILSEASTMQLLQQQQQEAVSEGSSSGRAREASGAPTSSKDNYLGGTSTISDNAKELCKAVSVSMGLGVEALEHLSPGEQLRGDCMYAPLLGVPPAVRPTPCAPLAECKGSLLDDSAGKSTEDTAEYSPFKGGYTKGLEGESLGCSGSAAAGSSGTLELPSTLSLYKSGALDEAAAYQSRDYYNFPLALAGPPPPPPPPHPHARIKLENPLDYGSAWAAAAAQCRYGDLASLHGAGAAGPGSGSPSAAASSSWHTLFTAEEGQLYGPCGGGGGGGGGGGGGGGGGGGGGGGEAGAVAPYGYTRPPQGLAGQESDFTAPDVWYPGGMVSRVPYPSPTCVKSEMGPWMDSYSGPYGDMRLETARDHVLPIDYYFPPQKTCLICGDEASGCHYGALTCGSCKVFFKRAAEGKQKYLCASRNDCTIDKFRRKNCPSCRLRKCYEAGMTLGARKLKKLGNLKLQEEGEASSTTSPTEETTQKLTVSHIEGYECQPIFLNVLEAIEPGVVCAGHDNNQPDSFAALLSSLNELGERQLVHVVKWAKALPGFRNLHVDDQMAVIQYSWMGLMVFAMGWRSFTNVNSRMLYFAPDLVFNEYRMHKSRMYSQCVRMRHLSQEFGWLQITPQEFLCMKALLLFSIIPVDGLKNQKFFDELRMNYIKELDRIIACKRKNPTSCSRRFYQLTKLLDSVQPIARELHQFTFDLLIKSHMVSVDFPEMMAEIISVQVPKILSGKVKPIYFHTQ
Procedure, shortened: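 Quantitative HTS of the Tox21 10K library in HEK293 cells bearing a stably integrated UAS-controlled beta-lactamase reporter. Compound exposure lasted 16 h at 37C. Reporter activity was detected by FRET substrate fluorescence after 2 h at room temperature.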

[17] = biological target: Androgen receptor (Homo sapiens) (UniProt P10275); assay: qHTS assay to identify small molecule agonists of the androgen receptor (AR) signaling pathway using the MDA cell line (AID 743040; also: nearly all actives have a fitted effect of over 20% in size); conditions: MDA-kb2 AR-luc cells, MMTV luciferase, 16 h, hits give high values; series mostly up to 70.3 µM
Procedure, shortened: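 Luciferase read-out, ONE-Glo, 30 min RT. Cells: MDA-kb2 AR-luc, MMTV promoter with AR and GR response elements. Compound exposure 16 h, 37C, 0% CO2, after 5 h pre-incubation. qHTS agonist mode.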

[18] = biological target: Androgen receptor (Homo sapiens) (UniProt P10275); assay: qHTS assay to identify small molecule antagonists of the androgen receptor (AR) signaling pathway using the MDA cell line (AID 743042; also: nearly all actives have a fitted effect of over 55% in size); conditions: MDA-kb2 AR-luc, MMTV luciferase, R1881 antagonist, 16 h; series mostly up to 70.3 µM
Procedure, shortened: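 MDA-kb2 breast carcinoma cells carrying MMTV-luciferase (AR/GR responsive) were co-treated with compounds and the agonist R1881 for 16 h at 37C. Inhibition read as ONE-Glo luminescence; CellTiter-Fluor fluorescence measured in parallel for cytotoxicity.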
% is scaled to controls: 0 for no effect and ±100 for the full control effect.

c1ccc(CN(Cc2ccccc2)Cc2ccccc2)cc1
inactive: Potency [1] | outcome [2] | outcome [3] | outcome [4] | outcome [5] | outcome [6] | Potency [7] | Potency [8] | Potency [9] | Potency [10] | Potency [11]

OCC(O)c1ccccc1 (stereo unspecified)
inactive: Potency [1] | outcome [2] | outcome [3] | outcome [4] | outcome [5] | outcome [6] | outcome [12] | Potency [8] | Potency [9] | Potency [10] | Potency [11]

C(/C=C/C=C/Nc1ccccc1)=Nc1ccccc1
inactive: Potency [1] | outcome [2] | outcome [3] | outcome [4] | outcome [5] | outcome [6] | outcome [12] | Potency [8] | Potency [10]

CC(C)(O)C(=O)O
inactive: Potency [1] | outcome [2] | outcome [3] | outcome [4] | outcome [5] | outcome [6] | Potency [7] | Potency [13] | Potency [14] | Potency [8] | Potency [15] | Potency [9] | Potency [10] | Potency [11]

CC(COc1ccccc1)NC(C)C(O)c1ccc(O)cc1 (stereo unspecified)
inactive: fluorescence, % of fluorescent control [1] 0.128% [at 18.6 µM] | activity change [2] -0.0013% [at 18.6 µM] | fluorescence, % of fluorescent control [3] 0.208% [at 18.6 µM] | fluorescence, % of Rose Bengal [4] -0.0388% [at 18.6 µM] | fluorescence, % of fluorescent control [5] -0.0841% [at 18.6 µM] | fluorescence, % of fluorescein control [6] 0.0107% [at 18.6 µM] | Potency [7] | Potency [13] | Potency [14] | Potency [8] | Potency [15] | Potency [9] | Potency [10] | Potency [11]

O=C(O)c1cc(C(=O)O)cc([N+](=O)[O-])c1
inactive: Potency [1] | outcome [2] | outcome [3] | outcome [4] | outcome [5] | outcome [6] | outcome [12] | Potency [7] | Potency [13] | Potency [14] | Potency [8] | Potency [9] | Potency [10] | Potency [11]

CCCOC(C)=O
inactive: Potency [1] | outcome [2] | outcome [3] | outcome [4] | outcome [5] | outcome [6] | outcome [12] | Potency [7] | Potency [13] | Potency [14] | Potency [8] | Potency [9] | Potency [10] | outcome [16] | outcome [17] | Potency [11] | Potency [18]

C1=COCCC1
inactive: Potency [1] | outcome [2] | outcome [3] | outcome [4] | outcome [6] | outcome [12] | Potency [7] | Potency [13] | Potency [14] | Potency [8] | Potency [15] | Potency [9] | Potency [10] | Potency [11]

CCC(C)CCCC(C)(C)O (stereo unspecified)
inactive: Potency [1] | outcome [2] | outcome [3] | outcome [4] | outcome [6] | outcome [12] | Potency [7] | Potency [13] | Potency [14] | Potency [8] | Potency [9] | Potency [10] | Potency [11]

C[C@@H](O)[C@H]1C(=O)N2C(C(=O)O)=C(S[C@@H]3CN[C@H](CNS(N)(=O)=O)C3)[C@H](C)[C@H]12
inactive: Potency [1] | outcome [2] | outcome [3] | outcome [4] | outcome [5] | outcome [6] | Potency [7] | Potency [13] | Potency [8] | Potency [9] | Potency [10] | Potency [11]

O=[N+]([O-])c1ccc(Cl)cc1Cl
inactive: Potency [1] | outcome [2] | outcome [3] | outcome [4] | outcome [5] | outcome [6] | Potency [7] | Potency [13] | Potency [14] | Potency [8] | Potency [15] | Potency [9] | Potency [10] | Potency [11]

CCCCCCCCC(=O)OCC(C)OC(=O)CCCCCCCC (stereo unspecified)
inactive: Potency [1] | outcome [2] | outcome [3] | outcome [4] | outcome [6] | outcome [12] | Potency [7] | Potency [14] | Potency [8] | Potency [15] | Potency [10] | Potency [11]

C=C[Si]1(C)O[Si](C)(C=C)O[Si](C)(C=C)O[Si](C)(C=C)O1 (stereo unspecified)
inactive: Potency [1] | outcome [2] | outcome [3] | outcome [4] | outcome [5] | outcome [6] | outcome [12] | Potency [7] | Potency [13] | Potency [14] | Potency [10] | Potency [11]

C/C=C1\[C@H]2C=C(C)C[C@]1(N)c1ccc(=O)[nH]c1C2
inactive: Potency [1] | outcome [2] | outcome [3] | outcome [4] | outcome [5] | Potency [7] | Potency [13] | Potency [8] | Potency [15] | Potency [9] | Potency [10] | Potency [11]

CCc1c(C)[nH]c2c1C(=O)C(CN1CCOCC1)CC2 (stereo unspecified)
inactive: fluorescence, % of fluorescent control [1] 0.0226% [at 18.6 µM] | activity change [2] 0.141% [at 18.6 µM] | fluorescence, % of fluorescent control [3] 0.113% [at 18.6 µM] | fluorescence, % of Rose Bengal [4] -0.199% [at 18.6 µM] | fluorescence, % of fluorescent control [5] -0.0691% [at 18.6 µM] | fluorescence, % of fluorescein control [6] 0.0022% [at 18.6 µM] | Potency [9] | Potency [10] | Potency [11]

C=C[Si](OCC)(OCC)OCC
inactive: Potency [1] | outcome [2] | outcome [3] | outcome [4] | outcome [6] | outcome [12] | Potency [7] | Potency [13] | Potency [8] | Potency [15] | Potency [9] | Potency [10] | Potency [11]

c1ccc(-c2ccc(-c3ccccc3)cc2)cc1
inactive: fluorescence, % of fluorescent control [1] -0.0624% [at 18.6 µM] | activity change [2] -0.0551% [at 18.6 µM] | fluorescence, % of fluorescent control [3] -0.201% [at 18.6 µM] | fluorescence, % of Rose Bengal [4] -0.0264% [at 18.6 µM] | fluorescence, % of fluorescent control [5] 0.0163% [at 18.6 µM] | fluorescence, % of fluorescein control [6] -0.0394% [at 18.6 µM] | fluorescence, % of fluorescent control [12] -0.024% [at 18.6 µM] | Potency [7] | Potency [13] | Potency [14] | Potency [15] | Potency [9] | Potency [10] | Potency [11]

N#CCCCC(C#N)CCC#N (stereo unspecified)
inactive: Potency [1] | outcome [2] | outcome [3] | outcome [4] | outcome [5] | outcome [6] | Potency [14] | Potency [8] | Potency [15] | Potency [9] | Potency [10]
